# Test results taken from PubChem BioAssay.
# Unmarked numbers belong to inactive results. The source made the active and inactive calls.
# Assay: plasmodial surface anion channel blockers, osmotic lysis – cell-based, P. falciparum Indochina, OD700, 1 h, primary screen (AID 1154)
# Conditions: P. falciparum Indochina infected RBC osmotic lysis, higher = more signal, called active from +8 up or from −8 down
row,SMILES,z-score
1,Cc1cc(C)c(-c2cc([C@H](C)ON=C[C@@H](C)[C@H](OCc3ccccc3)C(C)C)on2)c(C)c1,0.859
2,CC(CCN1CCCCc2nc(C)c(C)cc21)=NO[C@H](C)c1cn([C@@H]2COC[C@H]2O)nn1,0.682
3,COC(=O)[C@H](C)NC(=O)CCC1CC(OC(=O)NCc2ccc3c(c2)OCO3)CC2(CCCC(COC(=O)NCc3ccccc3)O2)O1 (stereo partly specified),1.08
4,CC(=O)OC[C@H]1O[C@H](C#CCC2CCCCC2)C=C[C@@H]1OC(C)=O,2.09
5,CN1CCc2nc(-c3ccccc3)c(-c3ccccc3)cc2C1,0.296
6,CO[C@H]1COC(=O)CCC[C@H](C)[C@H](OC)COC(=O)CC=C[C@@H]1C,-0.972
7,COCOc1ccc(Br)cc1C(=O)C=Cc1ccc2c(c1)OCO2,8.25 (active)
8,CCN1C(=O)[C@H]2[C@H]3[C@H](O)[C@H](O)CC(=NO[C@@H](C)c4cc(-c5c(C)cc(C)cc5C)no4)[C@@H]3CC[C@H]2C1=O,2.34
9,C[C@@H](c1ccccc1)N1C(=O)[C@H]2[C@H]3[C@H](O)[C@H](O)CC(=NNC(=O)OCc4ccccc4)[C@@H]3CC[C@H]2C1=O,0.0012
10,CO[C@H]1COC(=O)CCC[C@H](C)[C@@H](OC)COC(=O)CC=C[C@@H]1C,-1.29
11,CO[C@H]1COC(=O)CC=C[C@H](C)[C@H](OC)COC(=O)[C@@H](C)NC(=O)CC=C[C@@H]1C,-0.89
12,CC(CCN1CCCc2nc(C)c(C)cc21)=NOC[C@@H](C)[C@H](OCc1ccccc1)C(C)C,1.25
13,COc1ccc(COC(=O)NN=C2C[C@@H](O)[C@@H](O)[C@@H]3[C@@H]4C(=O)N([C@@H](C)c5ccccc5)C(=O)[C@@H]4CC[C@H]23)cc1,7.67
14,C=C(C)C(=O)OC[C@H]1CN2[C@@H](CC[C@@H](C)[C@@H]2c2ccc(Br)cc2)C(=O)O1,3.08
15,O=C1[C@H]2[C@H]3[C@H](O)[C@H](O)CC(=NOC[C@@H](O)COCc4ccco4)[C@@H]3CC[C@H]2C(=O)N1Cc1ccc2c(c1)OCO2,30 (active)
16,O=C(NN=C1C[C@@H](O)[C@@H](O)[C@@H]2[C@@H]3C(=O)N(c4ccc(F)cc4F)C(=O)[C@@H]3CC[C@H]12)OCc1ccccc1,10.1 (active)
17,CC(=O)OC[C@H]1O[C@H](CC=NOC[C@@H](O)COCc2ccco2)C=C[C@@H]1OC(C)=O,0.77
18,CCN1C(C)=C(C(=O)OC)[C@@H](c2ccccc2)N2C(=O)[C@](O)(C(=O)OC)CC(C(C)=O)=C12,0.725

row,SMILES,z-score
1,CC(C)CON=C1C[C@@H](O)[C@@H](O)[C@@H]2[C@@H]3C(=O)N([C@@H](C)c4ccccc4)C(=O)[C@@H]3CC[C@@H]12,0.694
2,COC(=O)CC=C1c2ccccc2[C@H](OC)[C@H]1C,0.0311
3,CC(=O)OC[C@H]1O[C@H](CC=NOC[C@@H](O)[C@H]2O[C@@H]3OC(C)(C)O[C@@H]3[C@H]2O)C=C[C@@H]1OC(C)=O,0.466
4,C#CCCCON=C1C[C@@H](O)[C@@H](O)[C@@H]2[C@@H]3C(=O)N(C[C@@H]4CCCO4)C(=O)[C@@H]3CC[C@H]12,0.515
5,CCN1C(=O)[C@H]2[C@H]3[C@H](O)[C@H](O)CC(=NNC(=O)OCc4ccccc4)[C@H]3CC[C@H]2C1=O,1.26
6,C[C@@H]1CC[C@H]2C(=O)OC(Cc3ccccc3)CN2[C@H]1c1ccc(Br)cc1 (stereo partly specified),1.96
7,CC(C)=NOC(C)CN1CCCCc2nc(C)c(C)cc21 (stereo unspecified),-0.147
8,COC(=O)[C@@H]1CC[C@H](C)[C@@H](c2ccc(C)cc2)N1C(=O)c1ccc(C=NOC[C@@H](O)[C@H]2O[C@@H]3OC(C)(C)O[C@@H]3[C@H]2O)cc1,0.465
9,CCOC(=O)[C@H](Cc1ccccc1)NC(=O)CCC1CC(OC(=O)NCc2cccc3ccccc23)CC2(CCCC(COC(=O)NCCc3ccccc3OC)O2)O1 (stereo partly specified),-0.623
10,CON=C[C@@H](OC)[C@H](C)C=CCC(=O)OC,0.0283
11,O=C(NCCC[N+]1=CC=NC1c1ccccc1)N1CCCc2nc(-c3ccc(Br)cc3)ccc21 (stereo unspecified),5.32
12,COc1cccc([C@H](O)Cn2cc(-c3ccc(CON=C(C)C)cc3)nn2)c1,25.6 (active)
13,C=CC[C@@H]1C=C[C@H](Oc2ccc(C)cc2)[C@@H](COC(=O)NCc2cccc3ccccc23)O1,2.39
14,COC(=O)[C@H](C)NC(=O)CCC1CC(OC(=O)NCCc2ccc(F)cc2)CC2(CCCC(COC(=O)NCCOc3ccccc3)O2)O1 (stereo partly specified),-1.23
15,CO[C@@H](C(C)C)[C@@H](C)C1OC(=O)CC1O (stereo partly specified),-0.315
16,CO[C@@H]1C=CCC(=O)N[C@@H](C)C(=O)OC[C@@H](NS(=O)(=O)c2ccc(C)cc2)[C@H](C)C=CCC(=O)OC[C@H]1C,0.0412
17,O=C1[C@H]2[C@H]3[C@H](O)[C@H](O)CC(=NO[C@@H]4O[C@H](CO)[C@@H](O)[C@H](O)[C@H]4O)[C@@H]3CC[C@H]2C(=O)N1C1CCCCC1,0.785
18,CCOC(=O)[C@H](CC(C)C)NC(=O)CCC1CC(OC(=O)NCc2ccc3c(c2)OCO3)CC2(CCCC(COC(=O)NCCOc3ccccc3)O2)O1 (stereo partly specified),0.339
